Assay results reported in PubChem BioAssay (EPA / NIEHS).
Inconclusive results are not listed. Active and inactive are the calls of the source. The calls were made as follows, unless noted: active = hit-call score of the fitted dose curve at least 0.9, where 1 is the maximum; inactive = score below 0.9.

Columns and labels:
[1] = target: Nuclear respiratory factor 1 (Homo sapiens) (UniProt Q16656); test: ATG_NRF1_CIS: Attagene CIS-FACTORIAL HepG2 Assay for human Nuclear Respiratory Factor 1 (NRF1) Orphan Gene (AID 2282987); settings: HepG2 NRF1 cis-element reporter, Attagene multiplex; actives raise or lower the signal
Summary of the method: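 Cells (HepG2, transient MRTU transfection) are exposed to compound for 24 h, then RNA isolated and reporter mRNA amplified and fluorescently labelled. Fragments are separated by capillary electrophoresis; signal change is fitted bidirectionally relative to DMSO.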

[2] = ATG_NFI_CIS: Attagene CIS-FACTORIAL HepG2 Assay for human Nuclear Factor I (NFI) (AID 2282989); settings: HepG2 cis-regulatory reporter, NFI response element transcription; actives raise or lower the signal
Summary of the method: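 Reporter transcription driven by endogenous transcription factors in HepG2 cells; 24 h treatment. Quantitation by labelled RT-PCR fragments on capillary electrophoresis, gain- or loss-of-signal relative to DMSO.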

[3] = target: Myc proto-oncogene protein (Homo sapiens) (UniProt P01106); test: ATG_Myc_CIS: Attagene CIS-FACTORIAL HepG2 Assay for human Myelocytomatosis (Myc) Proto-Oncogene Transcription Factor (AID 2282990); settings: HepG2, Attagene cis-reporter transcription factor activity; actives raise or lower the signal
Summary of the method: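 Read-out: fluorescent reporter mRNA fragments resolved by capillary electrophoresis after RT-PCR. Human HepG2 liver cells carried transfected cis-element reporter units and were dosed for 24 h. Gain or loss of signal fitted relative to DMSO baseline.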

[4] = ATG_NF_kB_CIS: Attagene CIS-FACTORIAL HepG2 Assay for human Nuclear Factor Kappa B (NF-kB) (AID 2282991); settings: HepG2 Attagene cis-factorial NF-kB reporter mRNA; actives raise or lower the signal
Summary of the method: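 Measures mRNA induction of an NF-kB-responsive cis-element reporter in HepG2 cells transfected with multiple reporter units, sampled 24 h post-dosing; quantified by fluorescence after RT-PCR and capillary electrophoresis, fitted for activation or inhibition against DMSO.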

[5] = ATG_NRF2_ARE_CIS: Attagene CIS-FACTORIAL HepG2 Assay for human Nuclear Factor Erythroid 2 Related Factor 2 (NFR2) response to Antioxidant Response Elements (ARE) (AID 2282992); settings: HepG2 Attagene ARE/NRF2 reporter, transcription factor activity; actives raise or lower the signal;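 as to AC50: reporter mRNA level measured by RT-PCR and capillary electrophoresis fluorescence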
Summary of the method: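 Fluorescence intensity of reporter-specific cDNA fragments, separated by capillary electrophoresis, reflects mRNA induction in transfected HepG2 cells at 24 h. Activity is fitted bidirectionally, DMSO serving as baseline.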

[6] = ATG_Oct_MLP_CIS: Attagene CIS-FACTORIAL HepG2 Assay for human Octamer-Binding Transcription Factor (Oct) (AID 2282993); settings: HepG2 Attagene cis-factorial Oct reporter, mRNA; actives raise or lower the signal
Summary of the method: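 Transfected HepG2 cells, 24 h treatment. Reporter mRNA quantified by RT-PCR–capillary electrophoresis; bidirectional fitting against DMSO.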

[7] = BSK_3C_TissueFactor: BioMAP Diversity Plus: 3C Assay for Tissue Factor Biomarker Activity (AID 2282997); settings: BioMAP 3C HUVEC, tissue factor biomarker readout; actives raise or lower the signal
Summary of the method: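 Cells used were primary human umbilical vein endothelial cells. They were dosed with chemical, and after 24 h Tissue Factor was quantified by ELISA. Curves were fitted bidirectionally with DMSO as baseline.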

[8] = BSK_3C_uPAR: BioMAP Diversity Plus: 3C Assay for Urokinase-type plasminogen activator receptor (uPAR) Biomarker Activity (AID 2282998); settings: BioMAP 3C HUVEC, uPAR biomarker ELISA; actives raise or lower the signal
Summary of the method: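 Readout: ELISA for surface uPAR. System: human umbilical vein endothelial primary cells, 24 h after chemical exposure. Analysis: bidirectional fit, DMSO baseline.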

[9] = BSK_3C_VCAM1: BioMAP Diversity Plus: 3C Assay for Vascular cell adhesion molecule 1 (VCAM1) Biomarker Activity (AID 2282999); settings: BioMAP 3C HUVEC, VCAM1 ELISA, cytokine-stimulated; actives raise or lower the signal
Summary of the method: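 HUVEC primary cells, 24 h compound exposure; VCAM-1 by ELISA; gain/loss of signal fitted bidirectionally vs DMSO baseline.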

[10] = BSK_4H_Eotaxin3: BioMAP Diversity Plus: 4H Assay for Eotaxin 3 Biomarker Activity (AID 2283000); settings: primary human endothelial cells (HUVEC); actives raise or lower the signal
Summary of the method: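 Endothelial primary cells (human umbilical vein) exposed to compound for 24 h. ELISA detection of Eotaxin-3.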

[11] = target: human Peroxisome Proliferator-activated Receptor delta (PPARd), PPARD (gene 5467) (UniProt Q03181); test: ATG_PPARd_TRANS: Attagene TRANS-FACTORIAL HepG2 Assay for human Peroxisome Proliferator-activated Receptor delta (PPARd) (AID 2283002; active = hit-call score of the fitted dose curve at least 0.9, where 1 is the maximum)
Summary of the method: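 Read-out: reporter mRNA induction, quantified by fluorescent RT-PCR products resolved by capillary electrophoresis. Human HepG2 liver cells carried transiently transfected Gal4-UAS reporter constructs with chimeric NR-Gal4 fusions. Cells were dosed for 24 h; DMSO served as baseline.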

[12] = BSK_3C_Proliferation: Cell Proliferation Assessment in the BioMAP Diversity Plus: 3C Assay (AID 2283006); settings: primary human endothelial cells (HUVEC);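 as to AC50: potency may reflect either rise or fall in cell number versus DMSO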
Summary of the method: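 Cells (human umbilical vein endothelial, sub-confluent) receive test chemical; after 48 h they are fixed in 10% trichloroacetic acid, stained with 0.1% SRB and read at 560 nm. Activity is referenced to DMSO, fitting increases and decreases.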

[13] = target: Peroxisome proliferator-activated receptor gamma (Homo sapiens) (UniProt P37231); test: ATG_PPARg_TRANS: Attagene TRANS-FACTORIAL HepG2 Assay for human Peroxisome Proliferator-activated Receptor-gamma (PPARg) (AID 2283007; active = hit-call score of the fitted dose curve at least 0.9, where 1 is the maximum)
Summary of the method: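 Gain-of-signal endpoint relative to DMSO, derived from reporter mRNA levels quantified by RT-PCR and capillary electrophoresis. Cells were HepG2 transiently expressing a chimeric NR-Gal4 construct with GAL4-UAS reporters, exposed to chemicals for 24 h.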

[14] = target: human Peroxisome Proliferator-activated Receptor alpha (PPARa), PPARA (gene 5465) (UniProt Q07869); test: ATG_PPARa_TRANS: Attagene TRANS-FACTORIAL HepG2 Assay for human Peroxisome Proliferator-activated Receptor alpha (PPARa) (AID 2283001; active = hit-call score of the fitted dose curve at least 0.9, where 1 is the maximum)
Summary of the method: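 HepG2, transient MRTU transfection, 24 h treatment. RT-PCR → FAM labelling → capillary electrophoresis. Fit vs DMSO, positive direction.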

[15] = target: Nuclear receptor subfamily 1 group I member 2 (Homo sapiens) (UniProt O75469); test: ATG_PXR_TRANS: Attagene TRANS-FACTORIAL HepG2 Assay for human Pregnane X Receptor (PXR) (AID 2283008; active = hit-call score of the fitted dose curve at least 0.9, where 1 is the maximum)
Summary of the method: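 Transient HepG2 transfectants carrying multiplexed reporter transcription units; PXR activity read through a Gal4 chimera. 24 h exposure. RT-PCR/CE fluorescence; upward curve fit referenced to DMSO.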

[16] = target: human Retinoic Acid Receptor gamma (RARg), RARG (gene 5916) (UniProt P13631); test: ATG_RARg_TRANS: Attagene TRANS-FACTORIAL HepG2 Assay for human Retinoic Acid Receptor gamma (RARg) (AID 2283009; active = hit-call score of the fitted dose curve at least 0.9, where 1 is the maximum)
Summary of the method: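 TRANS format measured activity of exogenous NR-GAL4 fusion (RARg) in transfected HepG2 liver cells after 24 h dosing. Induced reporter RNA was detected by RT-PCR/capillary electrophoresis fluorescence, analysed in the positive direction against DMSO.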

[17] = read-out: Intercellular Adhesion Molecule 1 (ICAM1), ICAM1 (gene 3383); test: BSK_3C_ICAM1: BioMAP Diversity Plus: 3C Assay for Intercellular Adhesion Molecule 1 (ICAM1) Biomarker Activity (AID 2283003); settings: primary human endothelial cells (HUVEC); actives raise or lower the signal
Summary of the method: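 Chemicals are dosed onto primary human umbilical vein endothelium (3C system). After 24 h, ICAM-1 is measured by ELISA, and responses are fitted bidirectionally relative to DMSO.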

[18] = target: Retinoic acid receptor alpha (Homo sapiens) (UniProt P10276); test: ATG_RARa_TRANS: Attagene TRANS-FACTORIAL HepG2 Assay for human Retinoic Acid Receptor alpha (RARa) (AID 2283005; active = hit-call score of the fitted dose curve at least 0.9, where 1 is the maximum)
Summary of the method: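 HepG2 transiently transfected with multiplex GAL4-UAS reporter units including a human RARa–GAL4 chimera; 24 h compound exposure. Reporter mRNA quantified by RT-PCR, 6-FAM labeling and capillary electrophoresis; gain of signal versus DMSO.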

[19] = target: Cellular tumor antigen p53 (Homo sapiens) (UniProt P04637); test: ATG_p53_CIS: Attagene CIS-FACTORIAL HepG2 Assay for human p53 Transcription Factor (AID 2282994); settings: HepG2 p53 cis-element reporter, Attagene mRNA; actives raise or lower the signal
Summary of the method: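 Transiently transfected HepG2 (multiple cis reporter transcription units); exposure 24 h; reporter RNA via RT-PCR, 6-FAM extension, 2 h HpaI digest at 37 C, CE detection; DMSO baseline.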

[20] = target: human Retinoic Acid Receptor beta (RARb), RARB (gene 5915) (UniProt P10826); test: ATG_RARb_TRANS: Attagene TRANS-FACTORIAL HepG2 Assay for human Retinoic Acid Receptor beta (AID 2283004; active = hit-call score of the fitted dose curve at least 0.9, where 1 is the maximum)
Summary of the method: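 HepG2, transient MRTU transfection, NR–Gal4 chimera, 24 h treatment; RT-PCR plus CE fluorescence detection of reporter mRNA; gain of signal vs DMSO.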

Measured: AC50

Sequence of human Peroxisome Proliferator-activated Receptor delta (PPARd), PPARD (gene 5467) (Q03181 whole entry, looked up, the tested form may be a part): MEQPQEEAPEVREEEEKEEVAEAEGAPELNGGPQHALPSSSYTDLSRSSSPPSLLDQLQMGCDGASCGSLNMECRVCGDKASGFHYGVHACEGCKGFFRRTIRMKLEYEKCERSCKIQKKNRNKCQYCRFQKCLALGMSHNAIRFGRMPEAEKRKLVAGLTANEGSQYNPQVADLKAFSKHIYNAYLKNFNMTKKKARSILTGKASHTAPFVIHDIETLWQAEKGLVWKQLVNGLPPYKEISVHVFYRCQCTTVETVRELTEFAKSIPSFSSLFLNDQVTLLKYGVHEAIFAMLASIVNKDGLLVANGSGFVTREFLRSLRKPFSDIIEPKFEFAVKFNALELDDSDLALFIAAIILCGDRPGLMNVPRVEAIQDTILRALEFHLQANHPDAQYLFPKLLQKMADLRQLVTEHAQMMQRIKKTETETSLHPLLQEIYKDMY
Sequence of Nuclear receptor subfamily 1 group I member 2 (Homo sapiens) (O75469 whole entry, looked up, the tested form may be a part): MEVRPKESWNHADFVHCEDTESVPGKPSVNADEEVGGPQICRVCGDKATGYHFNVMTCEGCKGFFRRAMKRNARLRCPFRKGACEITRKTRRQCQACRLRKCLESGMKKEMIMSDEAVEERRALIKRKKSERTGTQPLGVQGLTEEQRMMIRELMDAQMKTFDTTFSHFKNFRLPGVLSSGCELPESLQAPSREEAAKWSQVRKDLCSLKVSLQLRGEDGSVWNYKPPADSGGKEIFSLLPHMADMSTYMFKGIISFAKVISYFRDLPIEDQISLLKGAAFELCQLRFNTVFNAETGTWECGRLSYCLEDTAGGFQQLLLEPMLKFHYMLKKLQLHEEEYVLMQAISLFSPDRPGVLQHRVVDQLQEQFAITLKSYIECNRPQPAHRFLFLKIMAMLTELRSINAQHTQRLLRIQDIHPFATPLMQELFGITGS
Sequence of human Peroxisome Proliferator-activated Receptor alpha (PPARa), PPARA (gene 5465) (Q07869 whole entry, looked up): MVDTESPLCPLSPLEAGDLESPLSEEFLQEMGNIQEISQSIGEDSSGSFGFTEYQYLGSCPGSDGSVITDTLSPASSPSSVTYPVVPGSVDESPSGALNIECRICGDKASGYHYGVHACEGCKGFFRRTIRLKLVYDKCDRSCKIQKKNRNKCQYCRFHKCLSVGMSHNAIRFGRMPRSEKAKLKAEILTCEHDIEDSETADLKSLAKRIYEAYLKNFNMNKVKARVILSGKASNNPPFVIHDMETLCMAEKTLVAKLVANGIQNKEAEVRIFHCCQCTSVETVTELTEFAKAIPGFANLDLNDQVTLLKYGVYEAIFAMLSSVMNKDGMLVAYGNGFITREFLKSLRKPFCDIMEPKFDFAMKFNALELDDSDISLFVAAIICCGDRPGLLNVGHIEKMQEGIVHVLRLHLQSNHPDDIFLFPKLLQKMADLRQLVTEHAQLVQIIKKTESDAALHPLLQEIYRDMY
Sequence of Nuclear respiratory factor 1 (Homo sapiens) (Q16656 whole entry, looked up, the tested form may be a part): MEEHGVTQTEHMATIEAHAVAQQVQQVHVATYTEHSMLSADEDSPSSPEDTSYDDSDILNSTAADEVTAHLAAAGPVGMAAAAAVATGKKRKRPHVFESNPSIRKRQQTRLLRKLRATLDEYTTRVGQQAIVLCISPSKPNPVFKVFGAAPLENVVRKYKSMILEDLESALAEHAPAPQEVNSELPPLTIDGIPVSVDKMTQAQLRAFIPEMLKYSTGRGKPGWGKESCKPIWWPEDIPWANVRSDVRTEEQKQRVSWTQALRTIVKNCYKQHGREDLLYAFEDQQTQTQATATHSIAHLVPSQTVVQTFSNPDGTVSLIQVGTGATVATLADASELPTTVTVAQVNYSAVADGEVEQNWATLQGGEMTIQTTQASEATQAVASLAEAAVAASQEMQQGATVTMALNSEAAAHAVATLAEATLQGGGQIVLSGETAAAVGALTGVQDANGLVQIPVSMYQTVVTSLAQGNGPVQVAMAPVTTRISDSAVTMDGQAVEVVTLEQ
Sequence of human Retinoic Acid Receptor gamma (RARg), RARG (gene 5916) (P13631 whole entry, looked up, the tested form may be a part): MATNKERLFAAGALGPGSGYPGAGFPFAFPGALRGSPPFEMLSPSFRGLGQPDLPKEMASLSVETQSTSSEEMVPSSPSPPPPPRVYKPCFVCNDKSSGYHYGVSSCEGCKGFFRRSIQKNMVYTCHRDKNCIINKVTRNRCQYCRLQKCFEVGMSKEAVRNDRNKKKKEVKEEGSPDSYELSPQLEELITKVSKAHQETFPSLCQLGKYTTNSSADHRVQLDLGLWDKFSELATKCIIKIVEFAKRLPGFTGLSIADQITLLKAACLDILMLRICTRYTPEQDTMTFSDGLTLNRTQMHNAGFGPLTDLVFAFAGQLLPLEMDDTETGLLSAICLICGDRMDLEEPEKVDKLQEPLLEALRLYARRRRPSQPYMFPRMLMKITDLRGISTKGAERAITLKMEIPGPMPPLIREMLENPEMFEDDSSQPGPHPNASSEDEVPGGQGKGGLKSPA
Sequence of Myc proto-oncogene protein (Homo sapiens) (P01106 whole entry, looked up, the tested form may be a part): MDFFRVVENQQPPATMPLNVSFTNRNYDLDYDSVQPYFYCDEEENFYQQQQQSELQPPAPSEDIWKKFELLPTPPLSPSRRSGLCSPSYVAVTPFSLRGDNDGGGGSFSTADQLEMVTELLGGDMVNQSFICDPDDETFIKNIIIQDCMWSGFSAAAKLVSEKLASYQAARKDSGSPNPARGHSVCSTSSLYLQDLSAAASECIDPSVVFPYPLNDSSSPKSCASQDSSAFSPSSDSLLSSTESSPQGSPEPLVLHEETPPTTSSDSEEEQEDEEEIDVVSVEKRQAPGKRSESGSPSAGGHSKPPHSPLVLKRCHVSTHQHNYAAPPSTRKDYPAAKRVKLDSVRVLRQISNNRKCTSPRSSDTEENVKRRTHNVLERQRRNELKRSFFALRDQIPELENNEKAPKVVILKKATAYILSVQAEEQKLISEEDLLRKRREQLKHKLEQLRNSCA
Sequence of Retinoic acid receptor alpha (Homo sapiens) (P10276 whole entry, looked up, the tested form may be a part): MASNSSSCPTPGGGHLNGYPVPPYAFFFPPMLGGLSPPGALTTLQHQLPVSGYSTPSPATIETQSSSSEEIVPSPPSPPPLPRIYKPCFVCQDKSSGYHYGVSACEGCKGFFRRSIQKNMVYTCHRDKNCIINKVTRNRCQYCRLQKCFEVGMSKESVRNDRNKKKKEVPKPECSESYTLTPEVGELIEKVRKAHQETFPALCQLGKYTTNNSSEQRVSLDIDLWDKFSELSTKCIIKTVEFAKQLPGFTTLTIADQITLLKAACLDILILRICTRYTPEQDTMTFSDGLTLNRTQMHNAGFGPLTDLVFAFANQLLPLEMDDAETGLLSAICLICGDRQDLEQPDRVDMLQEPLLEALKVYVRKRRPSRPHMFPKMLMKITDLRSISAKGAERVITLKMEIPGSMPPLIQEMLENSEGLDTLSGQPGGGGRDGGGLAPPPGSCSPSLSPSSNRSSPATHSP
Sequence of Peroxisome proliferator-activated receptor gamma (Homo sapiens) (P37231 whole entry, looked up, the tested form may be a part): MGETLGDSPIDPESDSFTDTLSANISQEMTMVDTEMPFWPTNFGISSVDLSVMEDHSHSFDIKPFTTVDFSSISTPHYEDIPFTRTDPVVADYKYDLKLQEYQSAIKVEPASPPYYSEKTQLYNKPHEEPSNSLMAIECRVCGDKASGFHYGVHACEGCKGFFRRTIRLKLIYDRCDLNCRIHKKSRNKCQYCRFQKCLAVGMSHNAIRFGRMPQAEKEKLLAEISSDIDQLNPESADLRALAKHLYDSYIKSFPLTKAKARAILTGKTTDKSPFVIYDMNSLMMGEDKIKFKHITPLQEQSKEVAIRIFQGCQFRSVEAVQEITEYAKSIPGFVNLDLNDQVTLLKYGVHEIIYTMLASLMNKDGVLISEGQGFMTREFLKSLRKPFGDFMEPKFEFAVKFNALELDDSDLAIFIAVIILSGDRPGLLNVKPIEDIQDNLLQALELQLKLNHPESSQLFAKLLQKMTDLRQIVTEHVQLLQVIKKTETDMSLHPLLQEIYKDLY
Sequence of Cellular tumor antigen p53 (Homo sapiens) (P04637 whole entry, looked up): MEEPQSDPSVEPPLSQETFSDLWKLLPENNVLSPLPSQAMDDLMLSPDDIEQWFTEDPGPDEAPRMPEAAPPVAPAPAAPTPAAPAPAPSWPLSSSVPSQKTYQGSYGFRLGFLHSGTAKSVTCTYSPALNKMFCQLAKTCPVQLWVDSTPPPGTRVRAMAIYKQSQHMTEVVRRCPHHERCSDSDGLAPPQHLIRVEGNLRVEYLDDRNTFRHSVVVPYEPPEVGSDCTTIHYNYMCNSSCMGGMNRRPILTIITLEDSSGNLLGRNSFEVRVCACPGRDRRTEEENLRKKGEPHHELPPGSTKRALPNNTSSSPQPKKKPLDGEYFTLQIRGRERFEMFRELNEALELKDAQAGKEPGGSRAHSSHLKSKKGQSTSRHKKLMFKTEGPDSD
Sequence of human Retinoic Acid Receptor beta (RARb), RARB (gene 5915) (P10826 whole entry, looked up, the tested form may be a part): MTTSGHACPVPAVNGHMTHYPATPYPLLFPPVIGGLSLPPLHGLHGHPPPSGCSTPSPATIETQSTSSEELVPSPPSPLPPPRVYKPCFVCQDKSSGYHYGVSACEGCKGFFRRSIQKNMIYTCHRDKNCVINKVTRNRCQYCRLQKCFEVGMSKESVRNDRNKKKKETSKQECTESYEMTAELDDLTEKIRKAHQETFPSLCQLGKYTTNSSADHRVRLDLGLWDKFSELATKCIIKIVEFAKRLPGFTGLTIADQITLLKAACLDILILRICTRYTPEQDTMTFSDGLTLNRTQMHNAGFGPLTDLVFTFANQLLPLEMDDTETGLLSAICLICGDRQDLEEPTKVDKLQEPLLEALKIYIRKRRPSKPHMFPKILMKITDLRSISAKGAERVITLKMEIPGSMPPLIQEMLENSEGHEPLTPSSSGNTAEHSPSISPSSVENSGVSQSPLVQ

CC1(C)CC(O)CC(C)(C)N1[O]
active: [5] 26.6 µM
inactive: [1] | [2] | [3] | [4] | [6] | [7] | [8] | [9] | [10] | [11] | [12] | [13]

CC=C(C)C(C)=O
inactive: [1] | [2] | [3] | [4] | [5] | [6] | [7] | [8] | [9] | [14] | [11] | [12] | [16]
active: [10] 20 µM | [15] 12 µM

c1ccc2sc(SSN3CCOCC3)nc2c1
active: [1] 100 µM | [2] 75 µM | [3] 76.3 µM | [5] 48.8 µM | [6] 100 µM | [7] 9.51 µM | [8] 4.34 µM | [9] 8.13 µM | [10] 5.26 µM | [17] 20 µM | [12] 0.828 µM | [13] 23.2 µM | [15] 45.3 µM
inactive: [4] | [14]

CCC(=O)C1CC(C(C)C)CC=C1C (stereo not given)
active: [5] 40.1 µM | [13] 58.3 µM | [15] 3.16 µM
inactive: [1] | [2] | [3] | [4] | [6] | [11] | [18] | [16]

CCCCCCCOC(=O)c1ccc(O)cc1
inactive: [1] | [2] | [3] | [4] | [19] | [20] | [18] | [13] | [16]
active: [5] 39.4 µM | [6] 46 µM

CCCC=C(C=O)CC
inactive: [1] | [2] | [3] | [4] | [5] | [6] | [14] | [15]

Cc1cccc(C(C)(C)C)c1O
active: [15] 19.9 µM
inactive: [1] | [2] | [3] | [4] | [5] | [6] | [19] | [20] | [18] | [13] | [16]

COC(OC)(C(=O)c1ccccc1)c1ccccc1
active: [15] 0.52 µM
inactive: [1] | [2] | [3] | [4] | [5] | [6] | [7] | [8] | [9] | [10] | [11] | [12] | [13] | [16]

Nc1ccc(O)c([N+](=O)[O-])c1
inactive: [1] | [2] | [3] | [6] | [14] | [11] | [13] | [15]
active: [4] 37.2 µM | [5] 57.9 µM
